The text below walks through data of ChEMBL document CHEMBL2218924, “A broad activity screen in support of a chemogenomic map for kinase signalling research and drug discovery” (Biochem J, 2013).

Assay [1] deals with T1, Ephrin type-A receptor 3 (Homo sapiens) (UniProt P29320).
T1 sequence (whole entry): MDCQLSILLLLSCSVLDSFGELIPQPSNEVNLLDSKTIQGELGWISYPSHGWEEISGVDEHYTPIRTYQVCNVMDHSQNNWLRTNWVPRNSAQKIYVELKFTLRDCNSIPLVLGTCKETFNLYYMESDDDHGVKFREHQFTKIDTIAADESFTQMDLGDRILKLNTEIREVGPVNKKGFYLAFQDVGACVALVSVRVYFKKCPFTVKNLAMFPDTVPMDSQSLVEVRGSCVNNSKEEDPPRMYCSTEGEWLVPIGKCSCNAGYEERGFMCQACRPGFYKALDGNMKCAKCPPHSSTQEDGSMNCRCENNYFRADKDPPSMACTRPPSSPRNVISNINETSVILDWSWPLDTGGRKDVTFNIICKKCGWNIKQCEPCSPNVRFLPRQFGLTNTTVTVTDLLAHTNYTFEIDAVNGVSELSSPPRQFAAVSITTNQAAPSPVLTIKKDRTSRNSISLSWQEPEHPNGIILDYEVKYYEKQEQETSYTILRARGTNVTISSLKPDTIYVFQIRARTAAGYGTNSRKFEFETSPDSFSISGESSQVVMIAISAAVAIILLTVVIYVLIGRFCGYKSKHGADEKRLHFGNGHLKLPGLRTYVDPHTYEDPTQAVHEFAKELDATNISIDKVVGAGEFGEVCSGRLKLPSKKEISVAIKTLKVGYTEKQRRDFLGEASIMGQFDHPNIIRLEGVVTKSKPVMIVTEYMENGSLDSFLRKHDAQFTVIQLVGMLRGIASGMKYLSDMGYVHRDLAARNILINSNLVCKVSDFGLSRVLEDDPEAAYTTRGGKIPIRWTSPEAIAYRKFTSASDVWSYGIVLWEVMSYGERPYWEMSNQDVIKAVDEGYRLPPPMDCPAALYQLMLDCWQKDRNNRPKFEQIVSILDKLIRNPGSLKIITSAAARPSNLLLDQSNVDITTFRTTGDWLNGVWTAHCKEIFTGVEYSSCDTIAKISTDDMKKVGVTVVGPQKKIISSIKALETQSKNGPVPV
The conditions noted are these: at 10 µM.

In assay [2] the target is Ephrin type-A receptor 4 (Homo sapiens) (UniProt P54764). As to conditions: at 1 µM.
Chain of Ephrin type-A receptor 4 (Homo sapiens) (P54764 whole entry): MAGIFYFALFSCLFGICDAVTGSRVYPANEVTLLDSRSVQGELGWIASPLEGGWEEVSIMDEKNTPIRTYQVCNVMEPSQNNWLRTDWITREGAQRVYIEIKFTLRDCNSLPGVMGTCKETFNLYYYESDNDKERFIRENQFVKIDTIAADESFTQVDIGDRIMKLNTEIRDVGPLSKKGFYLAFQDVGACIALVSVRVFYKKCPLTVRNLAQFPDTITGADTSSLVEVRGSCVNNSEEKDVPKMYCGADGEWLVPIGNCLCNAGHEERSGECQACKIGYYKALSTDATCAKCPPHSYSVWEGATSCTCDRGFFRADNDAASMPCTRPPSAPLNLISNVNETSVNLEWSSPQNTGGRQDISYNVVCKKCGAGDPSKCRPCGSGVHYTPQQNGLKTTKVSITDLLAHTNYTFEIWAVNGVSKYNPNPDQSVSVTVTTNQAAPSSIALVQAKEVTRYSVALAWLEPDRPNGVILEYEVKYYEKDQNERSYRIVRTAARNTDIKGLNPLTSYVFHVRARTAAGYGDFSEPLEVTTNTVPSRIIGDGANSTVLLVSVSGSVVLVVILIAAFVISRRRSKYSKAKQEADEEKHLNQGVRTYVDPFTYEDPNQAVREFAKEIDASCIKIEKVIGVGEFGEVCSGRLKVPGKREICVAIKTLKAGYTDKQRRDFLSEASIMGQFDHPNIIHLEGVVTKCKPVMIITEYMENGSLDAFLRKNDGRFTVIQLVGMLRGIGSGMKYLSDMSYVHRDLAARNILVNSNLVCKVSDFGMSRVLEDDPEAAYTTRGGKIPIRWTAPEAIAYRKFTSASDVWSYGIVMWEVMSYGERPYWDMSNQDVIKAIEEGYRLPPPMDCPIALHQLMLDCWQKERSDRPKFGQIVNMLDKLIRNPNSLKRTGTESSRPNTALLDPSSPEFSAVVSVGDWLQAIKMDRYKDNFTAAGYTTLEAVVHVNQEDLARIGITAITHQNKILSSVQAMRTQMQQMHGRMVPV
Assay [3] has the same target. The conditions noted are these: at 10 µM.
In assay [4] the target is Ephrin type-A receptor 5 (Homo sapiens) (UniProt P54756). The conditions noted are these: at 1 µM.
Chain of Ephrin type-A receptor 5 (Homo sapiens) (P54756 whole entry): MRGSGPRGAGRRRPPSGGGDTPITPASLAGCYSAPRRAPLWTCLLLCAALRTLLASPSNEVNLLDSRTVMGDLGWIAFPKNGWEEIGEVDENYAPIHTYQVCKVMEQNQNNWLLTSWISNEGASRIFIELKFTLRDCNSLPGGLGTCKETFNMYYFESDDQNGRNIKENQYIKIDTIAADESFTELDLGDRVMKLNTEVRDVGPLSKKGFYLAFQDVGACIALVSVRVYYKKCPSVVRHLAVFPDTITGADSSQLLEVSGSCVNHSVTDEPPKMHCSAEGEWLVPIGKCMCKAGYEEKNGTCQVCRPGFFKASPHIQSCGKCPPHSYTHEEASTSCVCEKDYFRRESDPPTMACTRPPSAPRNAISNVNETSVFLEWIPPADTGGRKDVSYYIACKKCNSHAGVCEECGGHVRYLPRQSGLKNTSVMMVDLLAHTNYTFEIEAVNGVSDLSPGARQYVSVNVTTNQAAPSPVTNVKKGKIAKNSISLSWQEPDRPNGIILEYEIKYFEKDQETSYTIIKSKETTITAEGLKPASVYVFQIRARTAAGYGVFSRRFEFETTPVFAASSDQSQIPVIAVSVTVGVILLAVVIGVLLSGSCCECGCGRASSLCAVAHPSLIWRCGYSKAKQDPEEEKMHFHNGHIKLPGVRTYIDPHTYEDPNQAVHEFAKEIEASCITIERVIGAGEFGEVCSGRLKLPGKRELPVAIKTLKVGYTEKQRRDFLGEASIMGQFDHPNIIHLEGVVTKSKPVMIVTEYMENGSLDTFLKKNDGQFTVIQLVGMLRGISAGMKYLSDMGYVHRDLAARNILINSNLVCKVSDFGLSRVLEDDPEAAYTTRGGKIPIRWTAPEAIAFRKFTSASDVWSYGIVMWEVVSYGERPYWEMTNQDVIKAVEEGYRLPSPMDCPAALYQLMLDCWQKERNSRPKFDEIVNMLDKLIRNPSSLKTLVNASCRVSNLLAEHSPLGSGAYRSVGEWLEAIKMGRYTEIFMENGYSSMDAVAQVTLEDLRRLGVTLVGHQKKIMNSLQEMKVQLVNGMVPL
The target is the same in assay [5]. The conditions noted are these: at 10 µM.
For assay [6], the target named is Ephrin type-A receptor 7 (Homo sapiens) (UniProt Q15375). The conditions noted are these: at 1 µM.
Chain of Ephrin type-A receptor 7 (Homo sapiens) (Q15375 28-998 limits assumed): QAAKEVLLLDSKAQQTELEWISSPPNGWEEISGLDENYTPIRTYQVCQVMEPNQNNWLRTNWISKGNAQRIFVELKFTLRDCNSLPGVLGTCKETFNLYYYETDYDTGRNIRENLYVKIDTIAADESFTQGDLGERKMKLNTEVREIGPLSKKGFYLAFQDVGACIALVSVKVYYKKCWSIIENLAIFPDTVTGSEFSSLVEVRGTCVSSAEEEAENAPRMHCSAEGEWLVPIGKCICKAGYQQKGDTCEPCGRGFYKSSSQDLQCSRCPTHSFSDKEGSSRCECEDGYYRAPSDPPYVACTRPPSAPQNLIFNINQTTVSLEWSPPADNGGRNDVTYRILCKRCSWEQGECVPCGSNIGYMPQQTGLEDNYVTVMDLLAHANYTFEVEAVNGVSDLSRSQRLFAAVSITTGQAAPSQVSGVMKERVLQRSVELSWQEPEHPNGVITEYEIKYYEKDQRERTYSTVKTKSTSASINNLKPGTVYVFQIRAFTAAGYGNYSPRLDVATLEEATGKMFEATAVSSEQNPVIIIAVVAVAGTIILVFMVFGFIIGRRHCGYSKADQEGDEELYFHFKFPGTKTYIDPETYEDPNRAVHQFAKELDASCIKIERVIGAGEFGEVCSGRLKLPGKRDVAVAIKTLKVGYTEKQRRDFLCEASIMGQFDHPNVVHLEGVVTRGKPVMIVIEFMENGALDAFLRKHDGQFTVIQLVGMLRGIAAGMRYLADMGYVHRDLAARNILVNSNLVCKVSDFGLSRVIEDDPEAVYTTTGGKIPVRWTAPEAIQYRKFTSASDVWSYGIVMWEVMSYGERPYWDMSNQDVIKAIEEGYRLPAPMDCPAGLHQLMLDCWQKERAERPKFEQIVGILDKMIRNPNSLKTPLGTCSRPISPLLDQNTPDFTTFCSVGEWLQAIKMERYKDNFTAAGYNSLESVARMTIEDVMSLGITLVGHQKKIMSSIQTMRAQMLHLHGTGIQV
Assay [7] shares this target. As to conditions: at 10 µM.
Assay [8] addresses T2, Ephrin type-A receptor 8 (Homo sapiens) (UniProt P29322).
T2 sequence (whole entry): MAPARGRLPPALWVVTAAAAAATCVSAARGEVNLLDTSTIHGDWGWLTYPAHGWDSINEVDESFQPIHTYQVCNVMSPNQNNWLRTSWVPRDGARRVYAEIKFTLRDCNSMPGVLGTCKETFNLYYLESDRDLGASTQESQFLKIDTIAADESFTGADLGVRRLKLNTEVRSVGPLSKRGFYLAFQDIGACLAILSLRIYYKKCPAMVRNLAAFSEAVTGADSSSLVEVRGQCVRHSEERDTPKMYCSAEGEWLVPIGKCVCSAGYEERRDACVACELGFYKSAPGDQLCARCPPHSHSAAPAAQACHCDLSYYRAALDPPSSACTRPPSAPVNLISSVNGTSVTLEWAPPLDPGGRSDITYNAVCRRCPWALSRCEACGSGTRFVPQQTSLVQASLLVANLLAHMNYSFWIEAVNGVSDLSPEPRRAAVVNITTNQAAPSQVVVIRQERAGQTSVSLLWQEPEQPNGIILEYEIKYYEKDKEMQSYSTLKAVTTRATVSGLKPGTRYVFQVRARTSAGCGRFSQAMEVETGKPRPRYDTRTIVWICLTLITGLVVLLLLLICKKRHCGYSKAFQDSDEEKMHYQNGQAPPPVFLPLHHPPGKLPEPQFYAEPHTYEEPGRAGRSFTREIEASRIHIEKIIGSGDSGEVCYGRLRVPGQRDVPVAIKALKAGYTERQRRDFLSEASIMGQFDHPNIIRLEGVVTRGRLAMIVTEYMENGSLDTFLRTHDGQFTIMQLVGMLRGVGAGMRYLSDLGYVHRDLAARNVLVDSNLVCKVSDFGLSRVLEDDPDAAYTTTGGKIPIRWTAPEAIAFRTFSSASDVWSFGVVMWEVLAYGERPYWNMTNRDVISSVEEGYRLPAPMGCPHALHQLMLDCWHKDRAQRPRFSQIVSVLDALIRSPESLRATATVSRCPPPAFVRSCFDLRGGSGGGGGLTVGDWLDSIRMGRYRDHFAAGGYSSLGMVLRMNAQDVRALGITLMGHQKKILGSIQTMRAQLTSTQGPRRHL
As to conditions: at 1 µM.

Assay [9] addresses T2, Ephrin type-A receptor 8 (Homo sapiens). The conditions noted are these: at 10 µM.
Assay [10] has as its target T3, Ephrin type-B receptor 1 (Homo sapiens) (UniProt P54762).
T3 sequence (whole entry): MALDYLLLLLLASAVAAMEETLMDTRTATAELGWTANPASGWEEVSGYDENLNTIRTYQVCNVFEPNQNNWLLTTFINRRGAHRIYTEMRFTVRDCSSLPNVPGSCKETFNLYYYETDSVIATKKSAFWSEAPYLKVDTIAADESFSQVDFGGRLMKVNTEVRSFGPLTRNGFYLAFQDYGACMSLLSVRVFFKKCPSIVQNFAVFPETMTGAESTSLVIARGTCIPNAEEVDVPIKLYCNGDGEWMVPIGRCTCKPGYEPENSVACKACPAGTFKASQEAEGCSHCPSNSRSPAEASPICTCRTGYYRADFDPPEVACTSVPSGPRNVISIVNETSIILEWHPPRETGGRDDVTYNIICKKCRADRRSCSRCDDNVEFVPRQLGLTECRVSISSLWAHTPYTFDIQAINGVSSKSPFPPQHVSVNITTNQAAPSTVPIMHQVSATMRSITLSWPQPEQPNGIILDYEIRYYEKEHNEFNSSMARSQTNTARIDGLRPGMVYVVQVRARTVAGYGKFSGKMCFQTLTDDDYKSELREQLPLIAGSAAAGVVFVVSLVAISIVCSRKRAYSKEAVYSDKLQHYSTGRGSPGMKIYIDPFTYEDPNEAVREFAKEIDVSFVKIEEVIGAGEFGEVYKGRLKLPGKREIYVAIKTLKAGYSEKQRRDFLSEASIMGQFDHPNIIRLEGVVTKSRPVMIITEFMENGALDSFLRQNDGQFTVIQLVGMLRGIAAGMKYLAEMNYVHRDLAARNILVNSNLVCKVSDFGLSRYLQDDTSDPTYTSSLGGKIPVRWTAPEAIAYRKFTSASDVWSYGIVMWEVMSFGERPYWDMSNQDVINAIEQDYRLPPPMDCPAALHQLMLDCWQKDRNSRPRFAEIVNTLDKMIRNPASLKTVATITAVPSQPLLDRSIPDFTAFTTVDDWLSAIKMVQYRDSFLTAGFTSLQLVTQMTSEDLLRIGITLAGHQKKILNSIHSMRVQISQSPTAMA
The conditions noted are these: at 1 µM.

One may read the residual activity as the signal under treatment as a percentage of the control signal. Take `Nc1n[nH]c2nnc(-c3c(-c4ccccc4)nn4ccccc34)cc12`: the residual activity turned out to be 93% in [1]; 104% in [2]; 100% in assay [3]; 91% in assay [4]; 94% in [5]; 91% in assay [6]. Also, the residual activity was 83% in assay [7], 91% in assay [8], 80% in assay [9] and 98% in assay [10].
